Source: PubChem (National Center for Advancing Translational Sciences (NCATS))
Hits are enriched below; roughly 7.5% of the tested compounds scored in any of these assays.
KinaseGlo FLuc – counter-screen: inhibitors of Kinase-Glo firefly luciferase; Q27757; Kinase-Glo luciferase, ATP luminescence, 8 min; Potency, µM (doses to about 38.3 µM), for the others: top-dose activity change, negative = inhibition, actives largely listed as inhibitors; actives 0.28% (n = 200,000); AID 1379; note: % is set by controls: 0 for no effect and ±100 for the full control effect; nearly all actives have a fitted effect of over 60% in size
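Inhibition of Kinase-Glo luciferase light generation was assessed at 10 uM ATP in pH 7.2 imidazole buffer, with luminescence measured after eight minutes at ambient temperature.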
FLuc counter – counter-screen for miR-21 project: firefly luciferase inhibitors or activators; purified FLuc, Km substrates, luminescence inhibition; actives 6.9% (n = 360,000); Potency, µM (highest dose often 57.5 µM), inactives show top-dose activity change, negative = inhibition, hits mostly inhibitors; AID 588342;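 note: plate controls were vehicle for no effect and reference inhibitor for full effect; nearly all actives have a fitted effect of over 55% in size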
Target sequence (P08659 whole entry, looked up): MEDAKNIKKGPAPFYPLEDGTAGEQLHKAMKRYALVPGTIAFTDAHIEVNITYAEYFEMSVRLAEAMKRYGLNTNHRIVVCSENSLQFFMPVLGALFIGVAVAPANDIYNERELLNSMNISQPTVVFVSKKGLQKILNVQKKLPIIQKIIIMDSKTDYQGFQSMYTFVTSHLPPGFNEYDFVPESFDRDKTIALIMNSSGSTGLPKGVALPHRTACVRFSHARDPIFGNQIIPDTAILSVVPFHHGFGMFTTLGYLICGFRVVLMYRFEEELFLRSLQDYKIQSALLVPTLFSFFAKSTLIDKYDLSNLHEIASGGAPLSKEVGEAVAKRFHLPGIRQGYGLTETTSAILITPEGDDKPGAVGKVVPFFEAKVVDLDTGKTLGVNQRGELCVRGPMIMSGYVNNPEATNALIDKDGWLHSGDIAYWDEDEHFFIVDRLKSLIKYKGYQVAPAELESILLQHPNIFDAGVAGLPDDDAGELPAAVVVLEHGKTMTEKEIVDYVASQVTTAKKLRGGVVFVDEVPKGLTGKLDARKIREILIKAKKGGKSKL
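Purified P. pyralis luciferase (10nM final) with 10uM D-luciferin and 10uM ATP (Km levels) in 50mM Tris acetate pH 7.5, 10mM Mg acetate, 0.01% Tween-20, 0.05% BSA; qHTS 6-point titration, ~60 µM downward; luminescence read.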
NPC1 promoter act – NPC1 promoter activation; Huh7 NPC1 promoter luciferase reporter, 24 h; Potency, µM (doses to about 9.22 µM), without a hit: at the highest dose activation, hits mostly activators; actives 2.4% (n = 320,000); AID 485313; note: % of control where 0% means no effect; nearly all actives have a fitted effect of over 60% in size
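Luminescence from an NPC1 promoter-driven luciferase reporter in stably transfected Huh7 cells was measured after 24 h compound treatment at 37 °C, followed by 10 min ambient incubation with luciferase detection reagent.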
ELG1 genotox – induces genotoxicity in HEK293T cells with luciferase-tagged ELG1; HEK293T ELG1-luciferase reporter, luminescence, 16 h; Potency, µM (series often up to 46 µM), for inactives: top-dose activity change, positive = activation, actives largely listed as activators; actives 1.3% (n = 330,000); AID 504466; note: % of control where 0% means no effect; nearly all actives have a fitted effect of over 60% in size
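After overnight (16 hr) compound treatment at 37 °C, ELG1-luciferase HEK293T cells were lysed with ONE-Glo; luminescence quantified 30 min later at room temperature.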
Rab9 promoter act – activators of Rab9 promoter | Potency, µM (series often up to 9.22 µM), for inactives: top-dose activation, negative = inhibition, most hits filed as activators | Huh7 Rab9 promoter-luciferase reporter, luminescence, 24 h | actives 2.8% (n = 320,000); note: % of control where 0% means no effect; nearly all actives have a fitted effect of over 60% in size
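Measured in stably transfected Huh7 cells bearing a Rab9 promoter–luciferase construct: 24 h compound treatment at 37 °C, followed by luminescence detection.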
SMN2 splice up – SMN2 splice variant enhancement. HEK293 SMN2-luciferase splicing reporter, luminescence, 30-36 h. Potency, µM (series often up to 46.1 µM), for inactives: top-dose activity change, positive = activation, most hits filed as activators. actives 2.8% (n = 210,000); note: % of control where 0% means no effect; nearly all actives have a fitted effect of over 55% in size
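qHTS luciferase splicing reporter: luminescence rises when SMN2 exon 7 is included in transfected HEK293 cells. Compound exposure lasted 30-36 h at 37C, with 4.5 mM final sodium butyrate as control, followed by a ONE-Glo read.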
Active calls of the source: *; ? = inconclusive; nt = no result shown; ! = not active in a repeat; [ ] = another dose, or the depositor's remark. Calls come from the whole dose curve; as a rule, active = well fitted curve in the direction sought with a large enough effect; inconclusive = small, poorly fitted or top-dose-only effect, or another doubt; inactive = no such curve, though single readings can be large; an effect the other way counts as inactive or inconclusive. Potency is the fitted concentration of half-maximal effect.

SMILES | KinaseGlo FLuc | FLuc counter | NPC1 promoter act | ELG1 genotox | Rab9 promoter act | SMN2 splice up
C=CCNC(=O)O/N=C/c1csc([N+](=O)[O-])c1 | nt | -0.8% | -3.0% | 3.3% | 3.5% | nt
COC(=O)c1sccc1NC(=O)Nc1ccc(F)cc1 | nt | 8.49µM* | 0.5% | 10.6% | -0.5% | nt
Cc1ccc(NC(=O)ON=C2CCCC2)cc1 | 0.3% | 8.49µM* | ? | 20.6µM* | 3.55µM* | ?
O=C(Cc1ccc(Br)cc1)OCC(=O)c1ccc[nH]1 | nt | nt | nt | -1.5% | nt | nt
Cc1cccc(NC(=O)c2sc3nc(-c4cc5ccc(O)cc5oc4=O)[nH]c(=O)c3c2C)c1 | nt | -13.0% | nt | nt | nt | nt
Cc1nc2nc(-c3cccnc3)nn2c(C)c1Cl | ? | -9.6% | 14.7% | ? | 4.9% | nt
CCOC(=O)c1c(Nc2cc(C)cc(C)c2)nnc(-c2ccccc2)c1-c1ccccc1 | nt | -0.9% | nt | nt | nt | -23.1%
Cc1ccc(C)c(OCc2cc(C(=O)N3CCN(C(=O)c4ccco4)CC3)no2)c1 | nt | 19µM* | 3.16µM* | ? | 4.47µM* | nt
CN(C)c1ccc(C#Cc2ccc3cc(CCO)oc(=O)c3c2)cc1 | nt | 1.35µM* | 3.98µM* | 17.1% | ? | nt
Cc1cc(OCC(=O)Nc2ccncc2)ccc1Cl | nt | ? | 0.6% | -1.5% | -3.7% | nt
COc1ccccc1N=c1oc2cc(O)ccc2cc1C(N)=O | ? | 13.5µM* | 6.2% | -0.1% | 1.8% | -5.2%
COc1ccccc1/C=C1\N=C(C(C)(C)C)OC1=O | nt | 16.9µM* | -5.9% | 0.2% | -2.0% | nt
CCN(CC)C(=O)c1cc(-c2ccc(Br)cc2)on1 | -0.4% | 9.53µM* | 2µM* | ? | 3.16µM* | ?
CCC(=O)N1CCc2cc(S(=O)(=O)NC(C(=O)NCc3ccc(OC)cc3)C(C)C)ccc21 (stereo unspecified) | nt | -4.8% | nt | nt | nt | -1.6%
Cc1c(C(=O)OCC(=O)c2ccc3c(c2)OCCO3)oc2ccccc12 | -2.0% | 9.53µM* | 12.4% | 6.7% | 22.5% | -11.2%
O=C(Nc1ccc([N+](=O)[O-])cc1Cl)c1cc(Cl)ccc1O | -4.6% | 0.213µM* | 0.0651µM* | ? | 0.1µM* | 25.1µM*!
O=C(Nc1ccc(NC(=O)c2ccco2)cc1)c1ccc2c(c1)OCO2 | ? | 0.1% | 3.6% | ? | 7.1% | 11.6%
COc1ccc(-c2n[nH]c3c2C(c2ccc(Cl)cc2Cl)NC3=O)cc1 (stereo unspecified) | nt | ? | nt | nt | nt | -18.6%
COc1ccc(-c2nc(CN3CCN(Cc4ccccc4)CC3)c(C)o2)cc1 | nt | -19.8% | -3.3% | -5.7% | -5.4% | nt
CC(=O)n1cc(/C=N/NC(=O)c2ccccc2Cl)c2ccccc21 | nt | 19µM* | 11.1% | 8.3% | 9.9% | nt
CC(=O)Nc1cccc(C(=O)OCC(=O)c2ccccc2Cl)c1 | -4.9% | ? | 3.55µM* | ? | 0.794µM* | 22.3%
CC(=O)c1sc(NC(=O)c2ccccc2)nc1-c1ccccc1 | -8.3% | 9.53µM* | 2µM* | ? | 1µM* | 12.6µM*
Cc1ccc(-n2ncc3c(Nc4cccc(C)c4C)ncnc32)cc1 | nt | 8.49µM* | nt | nt | nt | nt
COc1cc(/C=C2\CCC(C3CCCC3)C2=O)ccc1OC(C)C (stereo unspecified) | nt | 15.1µM* | -4.6% | 16.6% | -0.5%[1.84 µM] | nt
COc1ccc(-c2nnc(SCC(C)C)o2)cc1 | nt | 1.51µM* | 1µM* | ? | 0.631µM* | nt
SMILES | KinaseGlo FLuc | FLuc counter | NPC1 promoter act | ELG1 genotox | Rab9 promoter act | SMN2 splice up
CCN(CC(=O)Nc1c(F)cccc1F)C(=O)/C=C/c1ccc(Br)s1 | nt | -8.9% | -0.7% | -3.1% | -1.7% | nt
O=C(Nc1ccccc1)N1CC=C(c2ccc(F)cc2)CC1 | -8.2% | 23.9µM* | 4.47µM* | ? | 1µM* | 11.2µM*
CC(=O)c1ccc(NC(=O)C(C)Nc2ccc(Cl)cc2)cc1 (stereo unspecified) | 0.7% | -1.4% | -3.5% | -0.9% | -4.1% | -1.3%
COc1ccc(N/C=C(\C#N)c2nc3ccccc3n2C)c(OC)c1 | 13.8% | 2.69µM* | 21.2% | -7.0% | 0.4% | -18.0%
O=C(C=C=Nc1ccccc1)C(=O)N=C=Cc1ccccc1 | nt | 4.78µM* | -12.9% | ? | -36.4% | nt
CN(C)c1ccc(NC(=O)CCSc2nc(-c3ccco3)cc(C(F)(F)F)n2)cc1 | nt | 9.53µM* | nt | nt | nt | 3.1%
Cc1ccc(C(=O)N2CCCCC2)cc1S(=O)(=O)N1CCOCC1 | nt | 0.8% | -0.8% | 7.3% | 5.9% | nt
C/C(=N\NC(=O)c1cccc(C)c1)c1cccc(NC(=O)c2ccco2)c1 | -3.3% | 15.1µM* | 1.1% | 2.8% | -4.8% | 4.4%
COc1ccc2c(c1)c(=O)oc1c(C)c(OCc3cc(C(=O)O)oc3C)ccc12 | -1.7% | 10.7µM* | -0.8% | ? | 11.6% | 0.9%
Cc1cc(NS(=O)(=O)c2ccc(NC(=O)COc3ccc(Br)cc3C)cc2)no1 | nt | 21.3µM* | nt | nt | nt | -11.3%
CC(C)Oc1ccc(OCCn2c(=S)[nH]c3c(N)ncnc32)cc1 | 9.2% | 26.9µM* | -3.0% | ? | -1.1% | -27.4%
Cc1cccc(NC2=NC(C)(C)N=C(N)N2)c1C | 3.4% | 5.9% | 1.1% | 3.6% | 2.2% | 0.0%
COc1ccc(C)cc1-n1nnc(C(=O)Nc2cccc(SC)c2)c1C | nt | -3.1% | nt | nt | nt | nt
Cc1ccc(N(CC(=O)N2CCN(c3cccc(C)c3C)CC2)S(=O)(=O)c2c(C)nn(C)c2C)cc1 | nt | -8.2% | nt | nt | nt | -49.8%
NC(=O)C1CCN(c2nc(-c3ccccc3Cl)cs2)CC1 | nt | -11.4% | nt | nt | nt | nt
CNS(=O)(=O)c1ccc(NC(=O)Nc2cccc(F)c2)cc1 | 1.6% | 19µM* | 12.0% | 1.4% | ? | nt
COc1ccc(OC)c(-c2cc(C(=O)N3CCCc4ccccc43)no2)c1 | 5.0% | 1.9% | -4.0% | -7.4% | 10.2% | -7.0%
O=C(Nc1cc([N+](=O)[O-])ccc1Cl)c1ccc2c(c1)OCO2 | -1.3% | 1.3% | 3.9% | 5.5% | 4.2% | 2.9%
Cc1ccc(-c2nn[nH]n2)cc1Cl | nt | 16.9µM* | 1.1% | 2.5% | -4.7% | nt
CCN(Cc1nc(-c2ccc(OC)c(OC)c2)no1)S(=O)(=O)c1ccc(OC)cc1 | nt | -2.0% | nt | nt | nt | -4.1%
Cc1cc(OCC(=O)Nc2ccc(Br)cc2)cc2c1C(=O)CC(C)(C)O2 | nt | -13.1% | -6.6% | -8.4% | -6.0% | nt
CC(C)C(NC(=O)C(NC(=O)C1OC2OC(C)(C)OC2C2OC(C)(C)OC12)C(C)C)C(=O)O (stereo unspecified) | -2.0% | -1.0% | -5.7% | 2.0% | -5.8% | nt
